Here are results for eight compounds from PubChem BioAssay.

SMILES strings stand for the structures. The source made the active and inactive calls.

Test [1] is described as follows: small-molecule microarray binders of probe aNog, primary screen, biochemical, biotinylated probe, 635/667 nm fluorescence (AID 1115).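 Further: probe is biotinylated aNog protein used at 0.15 µg/mL for 1 h at 4 C; z-score combines 667 nm fluorescence of each spot with its signal to noise.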 Conditions: higher = more signal.
In test [2] the target is Torsin-1A-interacting protein 1 (Homo sapiens) (UniProt Q5JTV8). The experiment in a line: LAP1 binders from COS7 cell lysate, primary screen, small-molecule microarray, 635/667 nm fluorescence (AID 1116). Conditions: COS7-hLAP1 lysate binding, 635 nm fluorescence, higher = more signal.
Test [3] concerns the target Albumin (Bos taurus) (UniProt P02769). The experiment in a line: bovine serum albumin binders on microarray, profiling panel, artefact control for SMM control protein annotation, biochemical, small-molecule microarray, Alexa647 label, 635/667 nm fluorescence (AID 1118).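 Further: score merges 667 nm emission intensity and signal-to-noise per printed compound spot.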 The settings on record: BSA-A647 binding, fluorescence 635 nm, higher = more signal.
The nature of test [4]: small-molecule microarray binders of probe aXIP, primary screen, biochemical, NeuroSMM set, 635/667 nm fluorescence (AID 1119).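 Further: probe is the protein aXip251-270 applied at 1 µg/mL to compound-printed slides; binding of probe to printed compounds measured as 667 nm fluorescence plus signal to noise.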 Conditions: higher = more signal, called active from +8 up or from −8 down.
Test [5] in a line: small-molecule binders of probe aNOTCH3, primary screen, biochemical, small-molecule microarray, 635/667 nm fluorescence (AID 1120).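 Further: probe is a biotin-tagged antibody raised against NOTCH3 rather than NOTCH3 protein; score merges spot fluorescence near 667 nm with spot signal to noise.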 Conditions: higher = more signal.
A short description of test [6]: small-molecule binders of probe aNOTCH2, primary screen, biochemical, small-molecule microarray, 635/667 nm fluorescence (AID 1121).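 Further: score merges feature fluorescence read at 667 nm with its signal to noise.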 The settings on record: higher = more signal.
Test [7] addresses Carbonic anhydrase 2 (Homo sapiens) (UniProt P00918). Description: CAII small-molecule binders, profiling panel, biochemical, small-molecule microarray, Alexa647-labelled CAII (AID 1122). Conditions: CAII-A647 binding fluorescence, higher = more signal.
Test [8] is described as follows: COS7 lysate on small-molecule microarray, probe aHis, 635 nm (AID 1123).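 Further: z-score combines 667nm fluorescence intensity with signal-to-noise per printed compound spot.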 The settings on record: COS7 cell lysate, fluorescence, higher = more signal.
A short description of test [9]: compound binding in COS7 lysate, probe aLAP1, primary screen, cell lysate, small-molecule microarray (AID 1124).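 Further: lysate comes from COS7 cells expressing LAP1 and is applied at 0.3 µg/mL; score merges spot fluorescence near 667 nm with signal-to-noise over triplicate slides.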 The settings on record: probe aLAP1, fluorescence, higher = more signal.
In test [10] the test system is Sam68 (KHDRBS1). Description: Sam68 small-molecule binders, primary screen, biochemical, small-molecule microarray, 635 nm fluorescence (AID 1125).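 Further: score merges 667 nm channel intensity with signal to noise over triplicate slides.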 The settings on record: small-molecule microarray binding, higher = more signal.
For test [11], the system named is Chordin-like protein 2 (CHRDL2). Description: CHRDL2 small-molecule binders, primary screen, biochemical, small-molecule microarray, 635 nm fluorescence (AID 1126).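 Further: printed compound slides probed with Chrdl2 protein at 4 µg/mL for 1 h at 4 C; score merges 667 nm emission intensity with signal to noise over three replicate slides.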 Conditions: small-molecule microarray binding, fluorescence 635 nm; higher = more signal.
Test [12] addresses Concanavalin-A (Canavalia ensiformis) (UniProt P02866). Description: ConA small-molecule binders, primary screen, artefact control for SMM control protein annotation, biochemical, small-molecule microarray, Alexa647 label, 635 nm (AID 1127).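 Further: z combines 667 nm emission intensity with signal-to-noise across three replicate slides.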 Conditions: ConA-A647 binding fluorescence, higher = more signal.
Test [13] is described as follows: anti-His antibody binders, primary screen, artefact control for SMM control protein annotation, biochemical, small-molecule microarray, 635 nm fluorescence (AID 1128).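 Further: score merges feature fluorescence with signal-to-noise for each printed compound spot.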 The settings on record: anti-His Alexa647 antibody binding, higher = more signal.
In test [14] the test system is Human papillomavirus type 1a E7 protein (residues 1-88). Description: HPV1a E7 small-molecule binders, primary screen, biochemical, small-molecule microarray, residues 1-88, 635 nm (AID 1129). The settings on record: small-molecule microarray binding, fluorescence 635 nm; higher = more signal.
The target in test [15] is Focal adhesion kinase 1 (Homo sapiens) (UniProt Q05397). The experiment in a line: small-molecule microarray binders of FAK, primary screen, biochemical, 635/667 nm fluorescence, BSA, DTT (AID 1130).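 Further: composite of spot emission at 667 nm and signal to noise over triplicate slides.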 The settings on record: PTK2 binding, 635 nm fluorescence, higher = more signal.
Test [16] relates to Fibrinogen (Alexa647-labelled). Description: fibrinogen binders on compound microarrays, profiling panel, artefact control for SMM control-protein annotation, biochemical, small-molecule microarray, 635/667 nm fluorescence (AID 1131).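 Further: z-score merges 667 nm fluorescence with per-spot signal-to-noise over triplicate slides.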 The settings on record: fibrinogen-A647 binding fluorescence, higher = more signal.
Test [17] deals with Follistatin (Homo sapiens) (UniProt P19883). The experiment in a line: follistatin binders on small-molecule microarrays, primary screen, biochemical, small-molecule microarray, 635/667 nm fluorescence (AID 1132). Conditions: FST binding, 635 nm fluorescence, higher = more signal.
Test [18] concerns the target Fibroblast growth factor 2 (Homo sapiens) (UniProt P09038). The experiment in a line: FGF2 binders on small-molecule microarrays, primary screen, biochemical, small-molecule microarray, 635/667 nm fluorescence (AID 1133). Conditions: small-molecule microarray binding, FGF2, fluorescence 635/667; higher = more signal.
Test [19] is described as follows: mitochondrial membrane potential change in A549 cells, profiling panel, cell-based, JC-1 fluorescence, basal, 24 h, 100 nL (AID 1138).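 Further: A549 lung adenocarcinoma cells under basal conditions with no added stimulus; test concentration not given here.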 Conditions: higher = more signal.
Test [20] concerns Lefty1. Description: Lefty1 binders on small-molecule microarrays, primary screen, biochemical, small-molecule microarray, 635/667 nm fluorescence (AID 1139). Conditions: small-molecule microarray binding, fluorescence 635/667; higher = more signal.

Chain of Follistatin (Homo sapiens) (P19883 whole entry, looked up): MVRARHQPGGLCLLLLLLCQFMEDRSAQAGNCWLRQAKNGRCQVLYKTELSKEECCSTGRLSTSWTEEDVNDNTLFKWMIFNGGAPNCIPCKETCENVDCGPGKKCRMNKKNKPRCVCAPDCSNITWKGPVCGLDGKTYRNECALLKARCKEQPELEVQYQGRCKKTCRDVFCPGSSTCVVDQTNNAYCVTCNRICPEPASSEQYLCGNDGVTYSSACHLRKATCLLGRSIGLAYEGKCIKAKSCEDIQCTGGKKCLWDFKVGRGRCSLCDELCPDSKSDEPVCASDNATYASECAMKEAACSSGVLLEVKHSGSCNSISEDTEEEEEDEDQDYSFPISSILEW
Chain of Albumin (Bos taurus) (P02769 whole entry, looked up): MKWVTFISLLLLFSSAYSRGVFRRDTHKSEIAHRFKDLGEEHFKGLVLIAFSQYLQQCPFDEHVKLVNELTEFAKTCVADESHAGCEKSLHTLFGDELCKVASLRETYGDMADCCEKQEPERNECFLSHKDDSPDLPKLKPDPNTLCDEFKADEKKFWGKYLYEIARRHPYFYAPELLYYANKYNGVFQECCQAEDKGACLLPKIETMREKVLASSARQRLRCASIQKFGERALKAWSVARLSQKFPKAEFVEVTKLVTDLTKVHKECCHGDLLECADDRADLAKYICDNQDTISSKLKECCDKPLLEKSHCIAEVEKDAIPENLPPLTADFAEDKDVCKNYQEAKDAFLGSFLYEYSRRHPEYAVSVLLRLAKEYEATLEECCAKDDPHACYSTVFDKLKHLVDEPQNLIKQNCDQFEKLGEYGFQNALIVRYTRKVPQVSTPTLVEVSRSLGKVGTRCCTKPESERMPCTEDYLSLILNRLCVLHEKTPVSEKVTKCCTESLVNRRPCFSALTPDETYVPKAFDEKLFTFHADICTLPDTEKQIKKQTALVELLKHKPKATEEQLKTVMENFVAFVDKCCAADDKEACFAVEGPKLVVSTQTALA
Chain of Torsin-1A-interacting protein 1 (Homo sapiens) (Q5JTV8 whole entry, looked up): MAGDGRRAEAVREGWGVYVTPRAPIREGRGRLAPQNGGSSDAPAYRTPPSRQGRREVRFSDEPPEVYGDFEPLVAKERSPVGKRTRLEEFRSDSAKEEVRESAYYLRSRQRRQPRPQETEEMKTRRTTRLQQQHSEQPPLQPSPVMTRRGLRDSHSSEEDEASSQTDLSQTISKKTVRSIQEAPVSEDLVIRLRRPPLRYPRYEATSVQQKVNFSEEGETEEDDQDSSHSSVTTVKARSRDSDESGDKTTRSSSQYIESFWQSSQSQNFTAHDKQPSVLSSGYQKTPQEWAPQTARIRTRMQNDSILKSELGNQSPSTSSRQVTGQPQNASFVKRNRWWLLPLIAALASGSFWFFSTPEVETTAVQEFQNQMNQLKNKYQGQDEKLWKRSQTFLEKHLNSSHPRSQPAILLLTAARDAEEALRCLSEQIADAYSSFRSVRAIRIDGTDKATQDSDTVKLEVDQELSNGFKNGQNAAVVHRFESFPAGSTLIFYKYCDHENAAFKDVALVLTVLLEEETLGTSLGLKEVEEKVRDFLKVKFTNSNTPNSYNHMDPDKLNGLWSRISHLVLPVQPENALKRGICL
Chain of Focal adhesion kinase 1 (Homo sapiens) (Q05397 whole entry, looked up): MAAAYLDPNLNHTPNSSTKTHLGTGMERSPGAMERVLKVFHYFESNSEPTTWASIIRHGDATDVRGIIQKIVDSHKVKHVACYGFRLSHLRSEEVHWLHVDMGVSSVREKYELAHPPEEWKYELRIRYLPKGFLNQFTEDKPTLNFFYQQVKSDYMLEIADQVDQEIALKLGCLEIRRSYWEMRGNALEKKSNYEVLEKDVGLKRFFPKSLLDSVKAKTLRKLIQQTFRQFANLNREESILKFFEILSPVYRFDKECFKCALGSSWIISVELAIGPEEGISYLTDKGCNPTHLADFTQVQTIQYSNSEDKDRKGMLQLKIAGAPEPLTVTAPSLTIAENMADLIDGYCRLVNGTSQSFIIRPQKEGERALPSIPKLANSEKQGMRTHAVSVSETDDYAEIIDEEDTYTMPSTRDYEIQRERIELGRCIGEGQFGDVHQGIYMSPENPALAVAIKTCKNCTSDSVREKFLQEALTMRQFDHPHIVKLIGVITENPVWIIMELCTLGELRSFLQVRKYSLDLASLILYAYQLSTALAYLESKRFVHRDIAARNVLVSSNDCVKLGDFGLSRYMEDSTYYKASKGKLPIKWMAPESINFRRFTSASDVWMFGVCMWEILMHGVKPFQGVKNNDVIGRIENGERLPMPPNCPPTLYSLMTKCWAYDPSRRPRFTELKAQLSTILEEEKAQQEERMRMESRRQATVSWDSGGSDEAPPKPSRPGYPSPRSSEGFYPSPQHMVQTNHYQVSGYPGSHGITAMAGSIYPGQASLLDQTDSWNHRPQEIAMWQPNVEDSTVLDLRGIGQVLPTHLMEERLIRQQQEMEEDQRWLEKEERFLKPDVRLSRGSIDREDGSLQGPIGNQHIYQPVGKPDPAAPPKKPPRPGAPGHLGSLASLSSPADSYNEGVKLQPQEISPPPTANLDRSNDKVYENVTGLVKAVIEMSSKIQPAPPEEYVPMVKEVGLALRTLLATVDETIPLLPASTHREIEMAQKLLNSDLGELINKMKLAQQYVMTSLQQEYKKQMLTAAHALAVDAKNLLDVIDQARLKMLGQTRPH
Chain of Concanavalin-A (Canavalia ensiformis) (P02866 whole entry, looked up): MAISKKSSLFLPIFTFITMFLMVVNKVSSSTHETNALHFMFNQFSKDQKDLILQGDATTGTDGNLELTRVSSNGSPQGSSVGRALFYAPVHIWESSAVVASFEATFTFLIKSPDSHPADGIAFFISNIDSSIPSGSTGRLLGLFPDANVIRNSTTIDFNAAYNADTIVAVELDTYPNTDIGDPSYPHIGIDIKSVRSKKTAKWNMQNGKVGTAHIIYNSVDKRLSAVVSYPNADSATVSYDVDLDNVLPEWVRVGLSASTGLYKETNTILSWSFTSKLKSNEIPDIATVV
Chain of Fibroblast growth factor 2 (Homo sapiens) (P09038 whole entry, looked up): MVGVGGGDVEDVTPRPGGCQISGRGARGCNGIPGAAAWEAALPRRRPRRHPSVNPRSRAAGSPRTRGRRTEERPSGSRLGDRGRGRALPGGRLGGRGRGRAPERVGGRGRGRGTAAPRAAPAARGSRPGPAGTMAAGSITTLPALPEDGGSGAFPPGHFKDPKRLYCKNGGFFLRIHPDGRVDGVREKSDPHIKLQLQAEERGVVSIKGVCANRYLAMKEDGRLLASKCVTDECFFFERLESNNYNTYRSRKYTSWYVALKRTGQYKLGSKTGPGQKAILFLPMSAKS

On to `C=CCOC(=O)[C@H]1[C@@H]2C(=O)O[C@@H](c3ccccc3)[C@@H](c3ccccc3)N2[C@@H](c2ccc(OCCOC(=O)[C@H]3C[C@H]4C(=O)N5CCC[C@H]5C(=O)N4[C@H]3c3cccc(OCCO)c3)cc2)[C@]12C(=O)Nc1ccccc12`, for which the composite z-score in test [1] was 0.228; in [2], 0.925; in test [3] it was -0.592; in [5], -0.0647; in [6] it was -0.0424; in test [7] it was 0.466. For the same compound, the composite z-score was 2.31 in test [8]; -0.103 in test [9]; 1.31 in [10]; 1.37 in test [11]; 0.96 in test [12]; 1.34 in [13]. Moreover, the composite z-score in [14] was found to be 1.16; in [15] it was 0.903; in test [16], 0.47; in test [17] it was 1.34; in test [18], 1.57; in [20], 0.628. Moreover, the composite Z-score in [4] was 1.51 (inactive). The z-score in test [19] is -0.851.

For `COCCOC(=O)N1C(=O)[C@@]2(c3cc(C#CC4(O)CCCCCC4)ccc31)[C@H](C(=O)NC[C@H](O)c1ccccc1)[C@H]1C(=O)O[C@H](c3ccccc3)[C@H](c3ccccc3)N1[C@@H]2c1ccccc1OCCO`, the composite z-score in test [1] is -0.0939; in test [2], 0.945; in test [3] it was -0.383; in test [5] it was 0.0596; in [6], -0.0956; in test [7], 0.668. Besides, the composite z-score in test [8] was 1.04; in [9], -0.0189; in test [10] it was 1.32; in test [11], 0.405; in [12], 1.14; in test [13], 0.67. In addition, the composite z-score was 1.16 in test [14]; 0.714 in test [15]; 0.873 in test [16]; 1.28 in test [17]; 1.56 in test [18]; 1.4 in test [20]. In addition, in test [4], the composite Z-score was 1.51 (inactive). In addition, the z-score in [19] was -0.88.

As to `CC(=O)NCCCC[C@@H]1NC(=O)[C@@H]2C[C@H](C(=O)O)[C@H](c3cccc(OCCO)c3)N2C1=O`, the composite z-score in test [1] is -0.37; in test [2], 0.947; in test [3], -1.33; in test [5], -0.126; in test [6], -0.146; in test [7] it was 0.276. The composite z-score in [8] was determined as 0.348; in test [9] it was 0.0927; in [10], 1.34; in [11] it was 1.31; in test [12], 1.15; in [13], 2. The composite z-score in [14] worked out at 1.07; in test [15] it was 0.341; in test [16], 0.041; in test [17], 1.35; in test [18] it was 1.73; in [20], 1.42. In addition, in test [4], the composite Z-score is 0.274 (inactive). In test [19], this compound registered a z-score of 1.2.

Turning to `COC(=O)C1=CC(c2ccc(CO)cc2)=CC(c2cccs2)N(C)C=C1C(=O)OC` (stereo not given), the composite z-score in [1] was 0.603; in [2], 0.107; in test [3], 0.208; in test [5], -0.0023; in [6], -0.14; in [7], 0.589. Also, the composite z-score in test [8] is 2; in [9], 0.387; in test [10], 0.494; in [11], -1.14; in test [12], 0.494; in test [13], 1.48. The composite z-score in test [14] was -0.351; in test [15] it was 1.18; in test [16] it was -0.141; in [17] it was 0.23; in test [18], -0.485; in test [20], -0.116. In addition, the composite Z-score in [4] is 0.875 (inactive). For the same compound, in test [19], the z-score turned out to be 1.08.

As to `COCCCNC(=O)[C@@]1(CCS(=O)(=O)c2ccccc2)N=C(c2ccc(OCCCO)cc2)O[C@H]1c1ccccc1CN=[N+]=[N-]`, the composite z-score in test [1] is 0.64; in [2] it was 0.732; in test [3] it was 0.91; in [5], 0.448; in test [6], 0.0763; in test [7], 0.528. Also, the composite z-score in test [8] was 2.3; in [9], 0.561; in test [10] it was 1.22; in [11], -0.308; in [12], 1.12; in test [13] it was 2.56. Moreover, the composite z-score in [14] was determined as 1.21; in test [15], 1.17; in [16] it was 0.989; in [17], 1.4; in test [18] it was 1.53; in test [20] it was 0.578. Besides, in [4], the composite Z-score was 0.582 (inactive). This compound came in with a z-score in [19] of 0.579.

For `COCCOC(=O)N1C(=O)[C@@]2(c3cc(C#CC4(O)CCCCCC4)ccc31)[C@H](c1ccccc1OCCO)N1[C@H](c3ccccc3)[C@H](c3ccccc3)OC(=O)[C@H]1[C@@H]2C(=O)Nc1nc2ccccc2s1`, the composite z-score in test [1] was 0.182; in [2] it was 1.46; in test [3], 0.655; in [5] it was -0.0942; in test [6], -0.0843; in test [7], 0.53. The composite z-score in test [8] worked out at 1.16; in test [9] it was 0.417; in [10] it was 1.16; in test [11], 0.478; in test [12] it was 1.18; in [13], 1.84. The composite z-score was 1.21 in [14]; 0.862 in test [15]; 0.805 in test [16]; 1.39 in test [17]; 1.16 in test [18]; 1.5 in test [20]. In [4], the composite Z-score is -0.344 (inactive). Moreover, the z-score in [19] is -1.56.

With `COc1ccc([Si](C)(C)[C@H]2[C@H](CCO)O[C@@]3(C(=O)N(Cc4ccc(N5C(=O)c6cccc7cccc5c67)cc4)c4ccccc43)[C@@H]2C)cc1`, the composite z-score in [1] is 0.467; in [2] it was 0.18; in test [3] it was 0.258; in test [5], -0.214; in test [6], -0.123; in [7] it was 0.346. Further, the composite z-score was 0.249 in test [8]; 0.0741 in test [9]; -0.465 in test [10]; -1.06 in test [11]; 0.609 in [12]; 0.21 in test [13]. Besides, the composite z-score is -0.141 in test [14]; -0.266 in [15]; 0.193 in test [16]; -0.771 in test [17]; -0.611 in [18]; -0.255 in [20]. In [4], the composite Z-score is 0.466 (inactive). Besides, the z-score in test [19] was 1.9.

Regarding `CC(C)C(CO)N1C(=O)[C@@H]2[C@H]3C(=O)OCC=C[C@H]3OC23C=CCN(Cc2ccccc2)C(=O)[C@@H]13` (stereo not given in full), the composite z-score in test [1] was 0.0342; in test [2] it was -0.207; in test [3], -1.27; in test [5] it was 0.271; in [6], -0.154; in test [7], 0.833. Further, the composite z-score in test [8] is -0.635; in test [9], -0.733; in test [10], -0.69; in [11], -1.02; in test [12], -2.22; in test [13], -1.88. The composite z-score is -1.62 in [14]; -0.778 in [15]; -1.48 in [16]; -0.317 in [17]; -0.392 in test [18]; -0.375 in test [20]. In test [4], the composite Z-score is -0.0662 (inactive). The same compound returned a z-score in test [19] of 0.792.
